From PubChem BioAssay (NCI) come the findings set out here.

This is part of a sample that, as a whole, favours compounds with a hit. Of some 83,000 tested, about 20% had one in any assay.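 Method: cells in 96-well plates; compound added at one concentration; 48 h incubation; percent growth measured; values under 10 scored active.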 Unmarked numbers belong to inactive results. Active and inactive are the calls of the source.

The test concerns HL-60(TB) leukemia. The experiment in a line: NCI-60 one-dose screen, 48 h (100 = growth as untreated, 0 = no growth, -100 = all killed). Conditions: 10 µM unless noted.
For the compound `Cc1cc(C)c(NC(=O)c2sc3nc4c(cc3c2N)C(=O)CCC4)c(C)c1`, the growth was 14.6%.

In the case of `CN1C(=O)N(C)C2C1NN=c1s/c(=C\C=C\c3ccccc3)c(=O)n12` (stereo not given), the growth is 17.1%.

For `COc1ccc(-c2cc(-c3ccc(N(C)C)cc3)nc(NC(=O)c3cccnc3)n2)cc1`, the growth was 109%.

On to `CC(=O)CSC(C)=O`, for which the growth was 102%.

For the compound `Clc1c(Cl)[n+](Cc2ccc3ccccc3c2)cn1Cc1ccc2ccccc2c1`, the growth was -54.7% (active).

As for `O=C(Nc1nn2c(-c3cc(C(F)(F)F)cc(C(F)(F)F)c3)nnc2s1)C1CCCC1`, the growth is -53.3% (active).

In the case of `COc1ccc(Cl)cc1Nc1nc(C(F)(F)F)ccc1C(=O)N/N=C/c1ccc(N(C)C)cc1`, the growth is 85.4%.

Turning to `COc1ccc(/C=C(\C#N)n2nc3cccc(F)c3n2)cc1`, the growth was 82%.

Consider `CCN(CC)CCN1c2nc3ccccc3cc2Sc2cc3ccccc3nc21`, for which the growth is -21.1% (active).

As to `CCCCC(CCc1ccc([N+](=O)[O-])cc1)(C(C)=O)C(=O)OCC` (stereo not given), the growth is 93%.

On to `CCSc1ccc(C2C(Br)C(=O)N2c2cc(OC)c(OC)c(OC)c2)cc1` (stereo not given), for which the growth was -9.14% (active).

In the case of `Nc1cc(C(=O)NC[C@H]2CN(c3ccc(N4CCC(C(=O)O)CC4)cc3)C(=O)O2)ccc1Cl`, the growth is 97.9%.

Consider `Cc1cc(NCCCCNc2ccnc3cc(Cl)ccc23)nc(Nc2ccc(C(=O)N3CCCCC3)cc2)n1`, for which the growth is -59.3% (active).

As to `CN(C)c1ccc2nc3ccc(=N)cc-3sc2c1`, the growth was -28.5% (active).

For `c1ccc2cc(C[n+]3ccn(CCCCCCn4cc[n+](Cc5ccc6ccccc6c5)c4)c3)ccc2c1`, the growth was 87.9%.

Regarding `CCC12CCC[N+]3([O-])CCC4(C(=Nc5ccccc54)C(O)(C(=O)OC)C1)C23` (stereo not given), the growth was 124%.

As to `Cc1cc(N/N=C/c2nc(-c3ccccc3)oc2C)c2cc(Cl)ccc2n1`, the growth is -37.4% (active).

In the case of `COc1ccc(C(=O)COc2cccc(/C=C3\Cc4ccccc4C3=O)c2)cc1`, the growth is 73.4%.

On to `C=C(CN1CC=CCC1)[C@@H]1CC[C@]2(C(=O)OC)CC[C@]3(C)[C@H](CC[C@@H]4[C@@]5(C)CC[C@H](OC(C)=O)C(C)(C)[C@@H]5CC[C@]43C)[C@@H]12`, for which the growth is 49.6%.

Consider `O=C1CCCCN1c1ccc(C2=NCCCN2)cc1`, for which the growth is 70.7%.

Consider `COc1ccc(C(=O)/C=C/Nc2cc(-c3ccccc3)nn2-c2ccccc2)cc1`, for which the growth was 93.2%.

For the compound `C[C@@H](Oc1cc(-c2cnn(C3CC4(CCCNC4)C3)c2)cnc1N)c1c(Cl)ccc(F)c1Cl` (stereo not given in full), the growth was -41% (active).

For the compound `CCOC(=O)c1ccc2nc(-c3c(C)nn(-c4ccccc4)c3N3CCOCC3)[nH]c2c1`, the growth is 95.4%.

`Cc1ccc(S(=O)(=O)N(c2ccc(Cl)cc2)c2ccc(Br)cc2C(=O)O)cc1`: the growth was 110%.

For the compound `CCOC(=O)c1c(C)nc2c(c1N)/C(=C/c1cccs1)C(=O)N2Cc1ccccc1`, the growth was 60.4%.

Regarding `CCCCCCN1CSC(=S)N(CCCCCC)C1`, the growth was 112%.

For the compound `COc1ccc(CN2c3ccccc3Sc3ccccc32)c(C(F)(F)F)c1`, the growth is 23.7%.

Turning to `CCOC(=O)c1cc2c(n1Cc1cc(OC)cc(OC)c1Br)-c1nc(NC(C)=O)sc1CCC2`, the growth is 43.1%.

Turning to `COc1ccc(/C=N/Nc2cc(=O)[nH]c3ccc(Cl)cc23)cc1`, the growth was 45.3%.

Consider `O=C1/C(=C/c2ccc([N+](=O)[O-])o2)Oc2ccc(Cl)cc21`, for which the growth was -21.3% (active).

In the case of `Nc1[nH]c(=S)nc2oc(-c3ccccc3)c(-c3ccccc3)c12`, the growth is 90.5%.

As to `C=C1C(=O)O[C@H]2[C@H]1CC/C(COC(=O)c1cc3ccccc3o1)=C\CC[C@@]1(C)O[C@@H]21`, the growth is -2.94% (active).

On to `O=C1c2c(O)cc(O)cc2-c2c(-c3ccc(O)cc3)oc3cc(O)cc1c23`, for which the growth is 17%.

As for `CC(C)(CCCN=C(N)Nc1ccc(Cl)cc1)c1ccc(F)cc1`, the growth was 93.4%.

Take `Clc1ccc(Cn2cc(-c3nc4ccc(Br)nc4n3Cc3ccc(Cl)cc3)c3cccnc32)cc1`: the growth was 94.1%.

`C=C1C(=O)O[C@H]2[C@H]1CC/C(COC(=O)/C=C/c1c[nH]c3ccccc13)=C\CC[C@@]1(C)O[C@@H]21`: the growth is -18.7% (active).

As to `C/C(=N\N=C1/SCC(=O)N1c1ccccc1)c1ccco1`, the growth was 99%.

For the compound `CC(C)C1C2=C(NCCN1C(=O)c1ccncc1)C(C)(C)N(Cc1ccccc1)C2=O` (stereo not given), the growth was 87.3%.

`COc1c(Br)cc(C(c2cc(Br)c(OC)c(Br)c2)c2ccccc2C(=O)O)cc1Br`: the growth was 91%.

In the case of `COc1ccccc1C(=O)Nc1cccc(NC(=O)c2ccoc2C)c1`, the growth is -18.3% (active).
